From PubChem
uPA generation: cell surface uPA generation inhibition | cell surface uPA generation assay, qHTS | Potency, µM (highest dose often 38.3 µM), for the others: at the highest dose activity change, negative = inhibition, usual class: inhibitors | 0.31% of 330,000 active | AID 540303; active means well fitted inhibition curve with a large enough effect; inconclusive means small, poorly fitted or top-dose-only effect; inactive means no such curve, though single readings can be large or run the other way; tested in mouse RAW 264.7 cells; further: potency means the concentration at half of the fitted maximal effect; nearly all actives have a fitted effect of over 55% in size
HT1080NT lethal: kills 2HG-producing HT-1080-NT fibrosarcoma cells; HT-1080-NT fibrosarcoma viability, CellTiter-Glo ATP luminescence, 48 h; 1.6% of 360,000 active; Potency, µM (highest dose often 46.1 µM), for the others: top-dose activity, negative = less viability, actives largely listed as cytotoxic;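 further: NT is the 2HG producing partner of a matched IDH1 knockdown line; potency means the concentration at half of the fitted maximal effect; 0% = DMSO-treated cells and -100% = media-only wells without cells; nearly all actives have a fitted effect of over 55% in size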
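Fibrosarcoma NT cells, 750 per well in 5% FBS RPMI, were exposed to compound for 48 hours. Viability: CellTiter-Glo luminescence.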
HT1080 IDH1KD tx: kills HT-1080 cells with IDH1 knockdown; AID 686971; 2% of 360,000 active; HT-1080 IDH1 knockdown viability, ATP luminescence, 48 h; Potency, µM (series often up to 46.1 µM), for inactives: top-dose activity, negative = toxicity, hits mostly cytotoxic;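 further: potency means the concentration at half of the fitted maximal effect; 0% = DMSO wells and -100% = cell-free medium wells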
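CellTiter-Glo luminescence after 48 h compound exposure at 37 degrees C of IDH1-knockdown HT-1080 cells in 5% FBS RPMI. %Activity scaled between DMSO wells and cell-free media wells, with curves fitted and assigned curve classes.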
TDP1 cell CPT: DT40-hTDP1 cell growth loss with CPT. chicken DT40 Tdp1-/-;hTDP1 cells + 20 nM CPT, ATP luminescence, 48 h. Potency, µM (highest dose often 46.2 µM), for inactives: at the top dose activity change, negative = growth inhibition, hits mostly inhibitors. 12% of 420,000 active. AID 686979; further: potency means the concentration at half of the fitted maximal effect; nearly all actives have a fitted effect of over 55% in size
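Chicken DT40 Tdp1-/- cells stably complemented with human TDP1 were seeded at 400 cells/well in medium containing 20 nM camptothecin, exposed to pin-transferred compounds, and grown at 37 °C for at least 48 hr. Viability was read as ATP luminescence.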
DT40 TDP1 no CPT: qHTS for Inhibitors of human tyrosyl-DNA phosphodiesterase 1 (TDP1): qHTS in cells in absence of CPT. AID 686978, 2013. DT40 Tdp1-/- hTDP1 cells, no CPT, ATP luminescence, 48 h. 15% of 420,000 active. Potency, µM (highest dose often 46.2 µM), for the others: at the highest dose activity change, negative = growth inhibition, most hits filed as inhibitors; further: potency means the concentration at half of the fitted maximal effect; nearly all actives have a fitted effect of over 55% in size
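DT40 Tdp1-/-;hTDP1 cells, no CPT (DMSO vehicle only), 400 cells/well; compounds pin-transferred; ≥48 hr, 37 °C; CellTiter-Glo 30 min RT dark, luminescence read.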
IL1B secr inh: inflammasome signaling inhibition, IL-1 beta readout | THP-1 LPS/ATP IL-1B secretion, AlphaLISA, 16 h; stronger effect = lower value | activity change, % at 57.5 µM | 4.7% of 360,000 active; in the data active means activity change below about -50%; inconclusive means mostly about -30% to -49%
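Secreted IL-1B measured by AlphaLISA bead assay after 16 h compound exposure of THP-1 cells; compounds (final up to 57.5 uM) added 1 h before LPS (250 ng/mL) and ATP (1.25 mM) stimulation; lower signal means less secretion.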
Numbers without * were called inactive; ? = inconclusive; nt = no result given; [ ] = remark or other dose. The list is not random: actives were taken first. Their share in the collection is about 19%. Unless noted, the call rests on the fitted dose curve; in most records, active means well fitted curve in the direction sought with a large enough effect; inconclusive means small, poorly fitted or top-dose-only effect, or another doubt; inactive means no such curve, though single readings can be large; an effect the other way counts as inactive or inconclusive. Unless noted, on the % scale 0 is the no-effect control and ±100 the full control effect.

SMILES | uPA generation | HT1080NT lethal | HT1080 IDH1KD tx | TDP1 cell CPT | DT40 TDP1 no CPT | IL1B secr inh
CCCN1CCCc2cc(CN(CCCN3CCOCC3)C(=O)Nc3ccc(Cl)c(Cl)c3)ccc21 | nt | nt | nt | 26µM* | 7.3µM* | nt
Oc1ccccc1-c1cc(C(F)(F)C(F)F)nc(-c2ccccc2)n1 | nt | 4% | 3% | -12% | -29% | -9
Cn1nnnc1SCCCNCc1ccc(-c2ccc(Br)cc2)o1 | nt | nt | nt | 21µM* | ? | nt
Cc1ccc(C(=O)N2CCCC2(C)C(=O)NCC(C)C)cc1F (stereo not drawn) | nt | 29% | 2% | -8% | -15% | 15
COc1ccc(C(C)=O)cc1CSc1nnc(Nc2ccc(C)cc2)s1 | 9% | ? | ? | ? | 23µM* | -66*
O=c1cc(N/N=C/c2ccccc2)[nH]c(=O)[nH]1 | 10% | 3.7µM* | 7.3µM* | 4.1µM* | 4.6µM* | -99*
C=CCSc1ncc(C(=O)OCC)c(N)n1 | -3% | 2% | -13% | -5% | 2% | 13
Cc1cc(/C([O-])=C(/C(=S)Nc2ccc(F)cc2)[n+]2ccccc2)c(C)n1Cc1ccccc1Cl | -1% | 0% | 3% | 21µM* | 23µM* | 3
CC(=O)c1cccc(NC(=O)C2Cc3c(-c4ccc5c(c4)OCO5)ccnc3O2)c1 (stereo not drawn) | nt | -5% | -25% | 13µM* | 12µM* | -18
O=C(NNC(=O)C1CCN(Cc2ccccc2)CC1)c1cccs1 | 1% | -2% | 5% | 9% | 8% | 17
CCOC(=O)c1[nH]c2c(c1Cc1ccccc1)C(=O)CC(c1ccccc1)C2 (stereo not drawn) | nt | nt | nt | 18µM* | 21µM* | nt
Cc1cc2n(n1)CCCN2C(=O)Nc1ccc(C)c(Cl)c1 | nt | nt | nt | -3% | -21% | nt
CCOc1cc(Br)c(C2C(C(=O)OC)=C(C)NC3=C2C(=O)c2ccccc23)cc1OCC (stereo not drawn) | nt | nt | nt | 4.6µM* | 23µM* | nt
COC(=O)CN1C(=O)C2(C(C#N)=C(N)Oc3c2c(C)nn3-c2ccccc2)c2ccccc21 (stereo not drawn) | -17% | ? | ? | ? | 21µM* | -10
CC1OCC23CC[C@@]4(C)CCC(C)(C)C[C@H]4[C@]2(C)CCC12C3CC[C@@]1(C)C2C(=O)CC(=O)[C@@H]1C (stereo partly drawn) | nt | nt | nt | 14%[9.04 µM] | -4%[9.04 µM] | nt
CC(=O)N1CCc2cc(S(=O)(=O)CCC(=O)N3CCc4ccccc4C3)ccc21 | 1% | -4% | -3% | ? | -21% | 34
COc1ccc(NC(=O)c2cc(C3CC3)nc3c2c(C)nn3-c2ccccc2)cc1 | nt | nt | nt | ? | -51% | nt
Cc1ccccc1S(=O)(=O)Cc1ccc(C(=O)N2CC(C)CC(C)C2)o1 (stereo not drawn) | 11% | 13% | 4% | ? | ? | -4
O=C(OCC(=O)N(CCc1ccccc1)Cc1ccccc1)c1cccc(S(=O)(=O)N2CCOCC2)c1 | -16% | -8% | -1% | ? | 7.3µM* | 21
Cc1cc(C)cc(-n2ncc3c2CCCC3NC(=O)c2cc(C)oc2C)c1 (stereo not drawn) | -8% | -15% | -18% | ? | 23µM* | -29
O=C(CN1CCCCCC1)Nc1ccc(F)c(F)c1 | 6% | -1% | 3% | -6% | -16% | 4
O=C(c1cccc([N+](=O)[O-])c1)N1CCN(c2cccc(Cl)c2)CC1 | -8% | ? | ? | 18µM* | 18µM* | -3
COC[C@H]1CCCN1c1ccc2c(c1)O[C@H](COCc1ccccc1)CN([C@@H](C)c1ccccc1)S2(=O)=O | nt | 10% | 1% | ? | 16µM* | 23
Cc1cccc(OCCN2C(=O)C(=O)c3cc(C)ccc32)c1 | -3% | 2.9µM* | ? | 0.37µM* | 0.46µM* | ?
CCCCCN(C(=O)CCC(=O)OCc1cccc(Br)c1)c1c(N)n(CCCC)c(=O)[nH]c1=O | -2% | -16% | -8% | ? | 15µM* | -1
